Screen size: about 24,000 compounds; about 150 (0.62%) were called active. This is one part of a sample in which actives are shown more often than they occur.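 Rule for the calls: active = fluorescence ratio above 2.44, which is 1 plus 3 SD of all ratios; inconclusive = signal too bright to measure linearly, ratio around 10 or more; inactive = fluorescence ratio below 2.44.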

The assay in a line: intrinsic compound fluorescence with Jurkat cells – cell-based, flow cytometry, artefact control for VLA-4 allosteric ligand project, primary screen (AID 576).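 Note: green fluorescence of cells measured with 488 nm excitation and 530 nm emission; tested at 10 µM compound in the well.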 Conditions: compound autofluorescence, hits give high values, 1 = vehicle-only cell background.
As for `O=C(NCCN1C(=O)C2C3C=CC(C3)C2C1=O)Nc1ccccn1` (stereo not drawn), the fluorescence ratio is 0.86 (inactive).
As to `O=C(O)CSCNC(=O)CC12CC3CC(CC(C3)C1)C2`, the fluorescence ratio is 0.77 (inactive).
For the compound `Cc1ccc(-c2ccc(=O)n(CC(=O)NCCCN3CCCCC3)n2)cc1`, the fluorescence ratio was 1.06 (inactive).
For `COCCNC(=O)CN1C(=O)CSc2ncccc21`, the fluorescence ratio was 1.05 (inactive).
The value for `O=C(CN1C(=O)C2C3C=CC(C3)C2C1=O)NCCc1ccccc1Cl` (stereo not drawn) was 1.19 (inactive); that for `O=C(Cn1nc(Cc2cccnc2)c2ccccc2c1=O)NCC1CCCO1` (stereo not drawn) was 1.02 (inactive); that for `O=C(CN1CCN(c2ccccc2F)CC1)c1ccc2c(c1)OCO2` was 1.02 (inactive).
For `COc1cc(-n2c(C)nc3cc(C(=O)NCc4ccco4)ccc32)cc(OC)c1OC`, the fluorescence ratio was 1.05 (inactive).
As for `CCOC(=O)C1CCN(C(=O)C2CCN(S(=O)(=O)N3CCCC3)CC2)CC1`, the fluorescence ratio is 0.96 (inactive).
As for `O=C(CN1CCN(c2ccc(F)cc2)CC1)Nc1cccc(C(F)(F)F)c1`, the figure is 0.96 (inactive); as for `COC(=O)Cn1cc(C(=O)c2cccs2)c2ccccc21`, 0.93 (inactive); as for `CCOC(=O)Cn1c(=O)oc2cc(S(=O)(=O)NCC3CCCO3)ccc21` (stereo not drawn), 1.88 (inactive).
On to `CCCNC(=O)C1CC(=O)N(c2ccc(OCC(=O)Nc3cccc(C)c3C)cc2)C1` (stereo not drawn), for which the fluorescence ratio was 1.03 (inactive).
Regarding `CS(=O)(=O)c1ccc2nc(NC(=O)C3C4C=CC(C4)C3C(=O)O)sc2c1` (stereo not drawn), the fluorescence ratio was 1.05 (inactive).
As for `O=C(CN1CCOc2ccccc21)N1CCC(Cc2ccccc2)CC1`, the fluorescence ratio was 1.07 (inactive).
Take `CC1CCCC(N2CCN(C(=O)c3ccc(F)cc3)CC2)C1` (stereo not drawn): the fluorescence ratio was 0.93 (inactive).
Consider `CCOC(=O)C1CCCN(C(=O)c2sc3nc(C)nc(N4CCOCC4)c3c2C)C1` (stereo not drawn), for which the fluorescence ratio was 1.03 (inactive).
As to `CC(Sc1sc(=S)sc1SC(C)C(=O)O)C(=O)O` (stereo not drawn), the fluorescence ratio was 0.93 (inactive).
As for `Cc1c(C(=O)Nc2ccccc2Cl)oc2ccc(S(=O)(=O)N3CCC4(CC3)OCCO4)cc12`, the figure is 0.97 (inactive); as for `O=C(NCc1ccc2c(c1)OCO2)c1cc2c(s1)CS(=O)(=O)C2`, 1.08 (inactive); as for `COc1ccccc1-n1cnc2cc(C(=O)NCC3CCCO3)ccc21` (stereo not drawn), 1.03 (inactive).
With `CCn1c(SCC(=O)Nc2ccccc2F)nc2c(c1=O)SC(C)C2` (stereo not drawn), the fluorescence ratio is 0.98 (inactive).
Turning to `COCCCNC(=O)CCc1nc2cccnc2n1Cc1ccc(OC)cc1`, the fluorescence ratio was 1.04 (inactive).
Consider `O=C(CC1Oc2ccccc2NC1=O)NCCCN1CCN(Cc2ccccc2)CC1` (stereo not drawn), for which the fluorescence ratio is 1.05 (inactive).
The value for `COCCNC(=O)c1snc2ccc(Cl)cc12` was 1 (inactive); that for `Cc1nc(SCC(=O)Nc2cc(C)on2)c2c3c(sc2n1)CCCC3` was 1.28 (inactive); that for `COCCN1Cc2cccc(C(=O)Nc3ccccc3OC)c2C1=O` was 1.02 (inactive).
The value for `COc1ccc(C2C(C(=O)N3CCN(c4ccc(OC)cc4)CC3)c3ccccc3C(=O)N2C)cc1` (stereo not drawn) was 1.1 (inactive); that for `COc1ccccc1-c1c(C)nn2c(C)c(C(C)=O)cnc12` was 0.98 (inactive).
Take `CC1(C)Oc2ccc3ccc(=O)oc3c2/C(=C/NCCO)C1=O`: the fluorescence ratio is 1.15 (inactive).
With `CC(=O)c1c(C)[nH]c(C(=O)NCCCN2CCCC2)c1C`, the fluorescence ratio is 0.97 (inactive).
Take `CCn1c(CSc2ncccn2)nnc1SCC(=O)N1c2ccccc2CC1C` (stereo not drawn): the fluorescence ratio is 1 (inactive).
Take `CCOC(=O)C1CCN(C(=O)CC2C(=O)N(Cc3ccccc3)C(C)c3nc4ccccc4n32)CC1` (stereo not drawn): the fluorescence ratio is 1.02 (inactive).
With `Cc1cc(NS(=O)(=O)c2ccccc2)no1`, the fluorescence ratio was 0.95 (inactive).
Regarding `CCN(CC)CCCNC(=O)c1cc(-c2cccc(Cl)c2)on1`, the fluorescence ratio was 1.16 (inactive).
Take `Fc1ccc2nc(Nc3nc4c(s3)CCCC4)sc2c1`: the fluorescence ratio was 4.43 (active).
Regarding `O=C(CCn1c(=O)oc2ccccc21)Nc1ccon1`, the fluorescence ratio is 1.03 (inactive).
Turning to `COc1ccc(-c2nc(CS(=O)CC(=O)NCc3cccnc3)c(C)o2)cc1OC` (stereo not drawn), the fluorescence ratio is 0.78 (inactive).
The value for `CCCOc1ccc(-c2nc(N)n[nH]2)cc1` was 1.01 (inactive); that for `Nc1nonc1-c1nc2ccccc2n1CCC(=O)O` was 1.57 (inactive).
As for `O=C(O)CC(c1ccccc1)n1cnnn1` (stereo not drawn), the figure is 0.92 (inactive).
Consider `COc1ccc(N2C(=O)CCC(C(=O)Nc3ccccn3)C2c2ccc(OC)c(OC)c2)cc1` (stereo not drawn), for which the fluorescence ratio is 1.01 (inactive).
The value for `Cn1c(=O)n(C)c2cc(CNc3ccc(N4CCOCC4)c(C(=O)O)c3)ccc21` was 0.99 (inactive).
As to `COCCOC(=O)C1=C(C)NC(=O)CC1c1cc2c(cc1Br)OCO2` (stereo not drawn), the fluorescence ratio was 0.99 (inactive).
Turning to `Cc1ccc(S(=O)(=O)NCc2cn3ccsc3n2)c(C)c1`, the fluorescence ratio was 1.07 (inactive).
As to `CCOC(=O)c1cnc(-n2nc(C)cc2C)nc1Nc1cccc(C(C)=O)c1`, the fluorescence ratio is 1.06 (inactive).
With `CCCC(=O)NC(C)C(c1cccs1)N1CCN(c2ccccc2)CC1` (stereo not drawn), the fluorescence ratio was 1.12 (inactive).
On to `CC1=C(C)CC2C(=O)N(c3cccc4ccccc34)C(=O)C2C1` (stereo not drawn), for which the fluorescence ratio was 1.06 (inactive).
`CCOc1cc2[nH]c(=O)n(CCC(=O)NCc3ccc(OC)cc3)c(=O)c2cc1OCC`: the fluorescence ratio is 0.94 (inactive).
The value for `CCOC(=O)C1CCCN(C(=O)C2CCN(c3nnc(-n4cccc4)s3)CC2)C1` (stereo not drawn) was 1.06 (inactive); that for `Cn1c(=O)cc(SCC(=O)N2CCN(C(=O)c3ccco3)CC2)c2ccccc21` was 1.12 (inactive).
For `O=S1(=O)CCN2C(=N1)SC1=C2CCN(Cc2ccccc2)C1`, the fluorescence ratio is 0.99 (inactive).
The value for `CCCCn1c(CN2CCN(CCO)CC2)nc2ccccc21` was 1.04 (inactive); that for `Cc1cc(NC(=O)c2cc(-c3cccs3)on2)nn1Cc1ccc(Cl)cc1` was 1.05 (inactive); that for `CCOc1ccc(-n2c(SC(C)C(=O)OC)nc3c(c2=O)SCC3)cc1` (stereo not drawn) was 1.09 (inactive).
`COc1ccc(CCNS(=O)(=O)c2ccc(C(=O)NCc3ccco3)cc2)cc1OC`: the fluorescence ratio was 1.03 (inactive).
As to `CCOC(=O)N1CCC(O)(c2cc(C)c(C)cc2C)CC1`, the fluorescence ratio is 0.98 (inactive).
Regarding `Cc1nc2c(-c3ccc(F)cc3)c(C)nn2c(C)c1CCC(=O)N1CCN(c2ccccn2)CC1`, the fluorescence ratio was 1.23 (inactive).
Consider `CCOC(=O)CSc1nnc(CNC(=O)c2cccs2)n1-c1ccccc1`, for which the fluorescence ratio was 1.06 (inactive).
Consider `CCc1c(C)c2c(C)[nH]nc2oc1=O`, for which the fluorescence ratio is 1.2 (inactive).
In the case of `C=C1c2cc(CC)ccc2NC(=O)N1c1ccc(C)cc1`, the fluorescence ratio was 1.01 (inactive).
As for `Cc1ccc(S(=O)(=O)NCCN2CCOCC2)cc1C`, the figure is 1.05 (inactive).
As for `Cc1occc1C(=O)Nc1nnc(C2CCCCC2)s1`, the fluorescence ratio was 0.94 (inactive).
Regarding `Cc1ccc(NC(=O)NCC(c2cccnc2)N2CCOCC2)cc1` (stereo not drawn), the fluorescence ratio was 0.96 (inactive).
The value for `CCC1CCCCN1CCNS(=O)(=O)c1ccc2c(c1)CCN2C(C)=O` (stereo not drawn) was 1.02 (inactive); that for `CCOC(=O)c1ccc(CS(=O)c2ccc(Cl)cc2)o1` (stereo not drawn) was 1.08 (inactive).
On to `Cc1ccc(NC(=O)C2CCCN(S(=O)(=O)c3c(C)noc3C)C2)c(C)c1` (stereo not drawn), for which the fluorescence ratio is 1.07 (inactive).
As for `O=C(CC1N=C2c3ccccc3N=C(SCc3ccccc3Cl)N2C1=O)NCc1ccco1` (stereo not drawn), the fluorescence ratio is 1.18 (inactive).
The value for `CCC1=C/C(=C\c2ccc3c(c2)OCO3)C(=O)S1` was 1.11 (inactive); that for `O=C(Cn1cc2c(n1)CCCCC2)NCCN1CCOCC1` was 0.97 (inactive).
Regarding `CCOC(=O)C1CCN(C(=O)Cc2c(C(=O)O)[nH]c3ccccc23)CC1`, the fluorescence ratio is 1.09 (inactive).
The value for `COc1ccc(C2/C(=C(/O)c3ccccc3)C(=O)C(=O)N2c2ncccn2)cc1OC` (stereo not drawn) was 0.98 (inactive); that for `CCOc1ccc(Cn2nnc(C(=O)NCc3ccccc3)c2N)cc1` was 1.02 (inactive).
For the compound `Cc1oc(C)c(C(=O)NCCCC(=O)O)c1C(=O)NCCCC(=O)O`, the fluorescence ratio is 1.08 (inactive).
Consider `CCOC(=O)n1c(SCC(=O)N(CC)CC)nc2ccccc21`, for which the fluorescence ratio was 0.99 (inactive).
For `Cc1ccc(-c2cc(C(F)(F)F)n3nc(C(=O)N4CCCC4)cc3n2)cc1`, the fluorescence ratio was 1.02 (inactive).
For `CC(=O)c1c(N2CCOCC2)nc(=S)n(Cc2ccccc2)c1C`, the fluorescence ratio was 1.3 (inactive).
With `O=C(O)C1CCN(S(=O)(=O)N2CCOCC2)CC1`, the fluorescence ratio is 1 (inactive).
Regarding `O=C(CN1CCN(CC(=O)Nc2ccc3c(c2)OCO3)CC1)Nc1ccc(F)cc1`, the fluorescence ratio was 0.97 (inactive).
For `COc1ccc(OC)c(C(=O)c2ccc(C(=O)O)cc2)c1`, the fluorescence ratio was 0.99 (inactive).
With `c1cnn(-c2cc(N3CCOCC3)ncn2)c1`, the fluorescence ratio is 1.1 (inactive).
Take `CCC(=O)N1CCc2cc(S(=O)(=O)NC(C(=O)N3CCc4ccccc4C3)C(C)C)ccc21` (stereo not drawn): the fluorescence ratio is 0.97 (inactive).
On to `CCCOc1ccc(C2c3c(oc4cc(C)c(C)cc4c3=O)C(=O)N2CCCN2CCOCC2)cc1` (stereo not drawn), for which the fluorescence ratio was 0.94 (inactive).
With `CC(=O)c1c(C)c[nH]c1C`, the fluorescence ratio is 1.09 (inactive).
In the case of `COc1ccc(N2C(=O)CCC(C(=O)N(C)C3CCCCC3)C2c2ccc(OC)c(OC)c2)cc1` (stereo not drawn), the fluorescence ratio is 0.98 (inactive).
As to `N#CCCn1ncc2ccccc21`, the fluorescence ratio is 0.9 (inactive).
Turning to `Cc1ccccc1CSc1nnc(Cn2c(=O)sc3ccccc32)n1C`, the fluorescence ratio is 0.88 (inactive).
As for `COc1cccc(-c2nc3n(n2)C(c2ccccc2Cl)C(C(N)=O)=C(C)N3)c1` (stereo not drawn), the fluorescence ratio was 1.01 (inactive).
Consider `Cc1c(C(=O)N2CC(C)OC(C)C2)sc2nc(-c3ccccc3)cn12` (stereo not drawn), for which the fluorescence ratio was 1.33 (inactive).
Regarding `CC(=O)Nc1ccc(NS(=O)(=O)c2cc(C)sc2C)cc1`, the fluorescence ratio was 2.14 (inactive).
As for `CC(=O)N1C(=O)C2(Nc3ccccc3N2)c2ccccc21`, the fluorescence ratio is 1.04 (inactive).
For the compound `ON=C1/C(=N\O)CC2(C/C1=N/O)OCCO2`, the fluorescence ratio was 1.11 (inactive).
The value for `CCS(=O)(=O)N1CCCC(C(=O)NCc2ccc(C)cc2)C1` (stereo not drawn) was 0.99 (inactive); that for `CCOC(=O)C1CCN(C(=O)C2CCN(S(=O)(=O)CC)CC2)CC1` was 1.02 (inactive).
`O=C(c1ccco1)N1CCN(C(=O)C2CC(c3ccc(F)cc3)=NO2)CC1` (stereo not drawn): the fluorescence ratio was 1.01 (inactive).
In the case of `CCCS(=O)(=O)C(=C1Nc2ccccc2N1)S(=O)(=O)CCC`, the fluorescence ratio was 1.04 (inactive).
Turning to `COc1ccc(C2CC(c3ccccc3)Nc3ncnn32)cc1` (stereo not drawn), the fluorescence ratio was 1.19 (inactive).
With `CCc1ccc(NC(=O)CSc2nc3ccccc3c(=O)n2CCN2CCOCC2)cc1`, the fluorescence ratio was 1.15 (inactive).
